Data from PubChem BioAssay (NCI).
Compounds without any hit were thinned out: in the full panel of roughly 83,000, 20% have a hit.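 48-hour exposure, single concentration, 96-well plates; percent growth endpoint where 0 means no net growth. Active: below 10.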 Activity calls are given as the source filed them.

Tested on: MDA-MB-468 breast
Assay: NCI-60 one-dose screen, 48 h (100 = growth as untreated, 0 = no growth, -100 = all killed)
Conditions: 10 µM unless noted

With `C=C(CN1CC=CCC1)[C@@H]1CC[C@]2(CO)CC[C@]3(C)[C@H](CC[C@@H]4[C@@]5(C)CC[C@H](O)C(C)(C)[C@@H]5CC[C@]43C)[C@@H]12` the growth was 89.2% (inactive).
In the case of `C=CC(O)CCC` (stereo not drawn), the growth is reported as 109% (inactive).
In the case of `C#CCn1cc(C=C2C(=O)N(C)C(=O)N(C)C2=O)c2cc(Cl)ccc21`, the growth is reported as 103% (inactive).
In the case of `C=C1C(=O)O[C@H]2[C@H]1CC/C(Cn1cc(CNCCc3c[nH]c4ccc(Cl)cc34)nn1)=C\CC[C@@]1(C)O[C@@H]21`, the growth is reported as 19.6% (inactive).
For `O=S(=O)(Nc1ccc(C2CC2)cc1)c1ccc(-c2cnc(C3CC3)o2)cc1`, the growth was 18.4% (inactive).
`CN1CCN(CCCCCN=c2cc3c(=O)n(CCCCCN4CCN(C)CC4)c(=O)c4c(NCCCCCN5CCN(C)CC5)cc5c(O)n(CCCCCN6CCN(C)CC6)c(=O)c2c5c4-3)CC1` was tested, and the growth was -50.8% (active).
For `O=C1C(Cl)=C(Nc2ccc3cn[nH]c3c2)C(=O)c2ccccc21`, the growth was -82.9% (active).
For `CCN(CC)c1ccc(NC2=C(Cl)C(=O)c3nc(C)ccc3C2=O)cc1`, the growth was -45% (active).
`Cc1n[nH]c2ccc(Br)cc2c1=O` was tested, and the growth was 99.9% (inactive).
With `CCCCCCNC(=O)Oc1ccc(/C(=C(/C)Cc2ccc(OC)cc2)c2ccc(OCCN(C)C)cc2)cc1` the growth was 62.9% (inactive).
For `O=C(Nc1cccc2[nH]c(C(F)(F)F)nc12)c1ccc(-n2cnnn2)cc1`, the growth was 80% (inactive).
In the case of `C#CCOC(=O)Nc1ccccc1`, the growth is reported as 117% (inactive).
With `Cn1cc(-c2nnc(-c3cn(C)c4ncccc34)s2)c2ccccc21` the growth was 12.6% (inactive).
